Source: PubChem BioAssay AID1159580 (chemical genetic matrix, 2015)
Values joined by “and” are separate entries in the source; they are usually repeats but may differ in a detail not shown here. Identical values can stand only once. Out of some 5,500 compounds screened, about 2,000 (36%) were called active. About 18% were inconclusive and are not listed. No stated cut-off is given here; in the data, active means normalized growth mostly below about 0.91 (no sharp cut-off); inconclusive means no clear call, values can overlap the other calls; inactive means mostly above about 0.92. The list shows a part of the results.

Assay: chemical genetic growth profiling, strain panel (AID 1159580);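 further: tested at 20 µM; growth read once vehicle control cultures reached saturation at 30 °C; 1 = growth at the plate median or of vehicle wells; lower values mean less growth of the strain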
Conditions: growth OD

Measured: normalized growth

CC(N)C(=O)OC(C)(C)Cc1ccc(Cl)cc1 (stereo unspecified)
inactive: S. cerevisiae deletion strains, locus YJR075W, strain HOC1, hits give low values 0.986 and 1 | S. cerevisiae deletion strains, locus YKL009W, strain mrt4, hits give low values 0.922 | S. cerevisiae deletion strains, locus YKL068W, hits give low values 0.992 | S. cerevisiae deletion strains, locus YKL085W, strain MDH1 (second series), hits give low values 0.98 | S. cerevisiae deletion strains, locus YKL085W, strain MDH1, hits give low values 0.98 | S. cerevisiae deletion strains, locus YKL160W, strain elf1, hits give low values 1.02 | S. cerevisiae deletion strains, locus YKL190W, strain CNB1, hits give low values 0.989 | S. cerevisiae deletion strains, locus YKR001C, strain vps1, hits give low values 1.03 | S. cerevisiae deletion strains, locus YKR026C, strain gcn3, hits give low values 0.998 | S. cerevisiae deletion strains, locus YKR091W, strain srl3, hits give low values 1.01 | S. cerevisiae deletion strains, locus YLL001W, strain dnm1, hits give low values 0.977 | S. cerevisiae deletion strains, locus YLL026W, hits give low values 1.01 | S. cerevisiae deletion strains, locus YLL041C, strain sdh2, hits give low values 1.02 | S. cerevisiae deletion strains, locus YLR027C, strain aat2, hits give low values 1.01 | S. cerevisiae deletion strains, locus YLR039C, strain RIC1, hits give low values 1.03 | S. cerevisiae deletion strains, locus YLR058C, strain SHM2, hits give low values 0.97 | S. cerevisiae deletion strains, locus YLR102C, strain apc9, hits give low values 0.995 | S. cerevisiae deletion strains, locus YLR113W, strain HOG1, hits give low values 1.01 | S. cerevisiae deletion strains, locus YLR221C, strain rsa3, hits give low values 1.02 | S. cerevisiae deletion strains, locus YLR258W, strain gsy2, hits give low values 1.02 | S. cerevisiae deletion strains, locus YLR262C, strain YPT6 (second series), hits give low values 1.06 | S. cerevisiae deletion strains, locus YLR262C, strain YPT6, hits give low values 0.986 | S. cerevisiae deletion strains, locus YLR268W, strain sec22, hits give low values 1.07 | S. cerevisiae deletion strains, locus YLR320W, strain mms22, hits give low values 1.04 | S. cerevisiae deletion strains, locus YLR330W, strain CHS5, hits give low values 0.988 | S. cerevisiae deletion strains, locus YLR342W, strain FKS1 (second series), hits give low values 0.928 | S. cerevisiae deletion strains, locus YLR342W, strain FKS1, hits give low values 1.02 | S. cerevisiae deletion strains, locus YLR357W, strain rsc2, hits give low values 1.03 | S. cerevisiae deletion strains, locus YLR370C, strain arc18, hits give low values 1.01 | S. cerevisiae deletion strains, locus YLR371W, strain rom2, hits give low values 0.986 | S. cerevisiae deletion strains, locus YLR384C, strain iki3, hits give low values 1.01 | S. cerevisiae deletion strains, locus YLR418C, strain cdc73, hits give low values 0.983 | S. cerevisiae deletion strains, locus YML016C, strain PPZ1, hits give low values 0.984 | S. cerevisiae deletion strains, locus YML032C, strain rad52, hits give low values 0.982 | S. cerevisiae deletion strains, locus YML120C, strain ndi1, hits give low values 1.02 | S. cerevisiae deletion strains, locus YML124C, strain tub3, hits give low values 0.985 | S. cerevisiae deletion strains, locus YMR058W, strain fet3, hits give low values 1.03 | S. cerevisiae deletion strains, locus YMR078C, strain ctf18, hits give low values 0.98 | S. cerevisiae deletion strains, locus YMR125W, strain sto1, hits give low values 1.01 | S. cerevisiae deletion strains, locus YMR129W, hits give low values 1.02 | S. cerevisiae deletion strains, locus YMR205C, strain PFK2, hits give low values 1.02 | S. cerevisiae deletion strains, locus YMR223W, strain ubp8, hits give low values 0.94 | S. cerevisiae deletion strains, locus YMR231W, strain pep5, hits give low values 1.02 | S. cerevisiae deletion strains, locus YMR263W, strain SAP30, hits give low values 0.984 and 1.02 | S. cerevisiae deletion strains, locus YMR307W, strain GAS1, hits give low values 1.04 | S. cerevisiae deletion strains, locus YNL067W, strain RPL9B, hits give low values 0.996 | S. cerevisiae deletion strains, locus YNL071W, strain lat1, hits give low values 1.02 | S. cerevisiae deletion strains, locus YNL128W, strain TEP1, hits give low values 0.975 and 1.02 | S. cerevisiae deletion strains, locus YNL153C, strain GIM3, hits give low values 0.992 | S. cerevisiae deletion strains, locus YNL175C, strain NOP13, hits give low values 1.04 | S. cerevisiae deletion strains, locus YNL183C, strain NPR1, hits give low values 0.982 | S. cerevisiae deletion strains, locus YNL197C, strain WHI3, hits give low values 1.09 | S. cerevisiae deletion strains, locus YNL209W, strain ssb2, hits give low values 1.02 | S. cerevisiae deletion strains, locus YNL224C, strain SQS1, hits give low values 1.05 | S. cerevisiae deletion strains, locus YNL233W, strain BNI4, hits give low values 0.983 | S. cerevisiae deletion strains, locus YNL248C, strain rpa49, hits give low values 1.02 | S. cerevisiae deletion strains, locus YNL250W, strain rad50, hits give low values 0.975 | S. cerevisiae deletion strains, locus YNL271C, strain bni1, hits give low values 1 | S. cerevisiae deletion strains, locus YNL298W, strain CLA4, hits give low values 0.981 | S. cerevisiae deletion strains, locus YNL307C, strain MCK1, hits give low values 0.972 | S. cerevisiae deletion strains, locus YNL322C, strain KRE1 (second series), hits give low values 1.01 | S. cerevisiae deletion strains, locus YNL322C, strain KRE1, hits give low values 0.986 | S. cerevisiae deletion strains, locus YNR049C, strain mso1, hits give low values 1.01 | S. cerevisiae deletion strains, locus YNR052C, strain pop2, hits give low values 0.986 | S. cerevisiae deletion strains, locus YOL006C, strain TOP1, hits give low values 1.05 | S. cerevisiae deletion strains, locus YOL012C, strain htz1 1 | S. cerevisiae deletion strains, locus YOL147C, strain pex11, hits give low values 0.988 | S. cerevisiae deletion strains, locus YOR001W, strain rrp6, hits give low values 1.06 | S. cerevisiae deletion strains, locus YOR061W, strain CKA2, hits give low values 0.975 | S. cerevisiae deletion strains, locus YOR069W, strain VPS5, hits give low values 0.981 | S. cerevisiae deletion strains, locus YOR070C, strain gyp1, hits give low values 1.02 | S. cerevisiae deletion strains, locus YOR080W, strain dia2, hits give low values 1.03 | S. cerevisiae deletion strains, locus YOR083W, strain WHI5 (second series), hits give low values 1.04 | S. cerevisiae deletion strains, locus YOR083W, strain WHI5, hits give low values 1.01 | S. cerevisiae deletion strains, locus YOR106W, strain vam3, hits give low values 1.07 | S. cerevisiae deletion strains, locus YOR136W, strain idh2, hits give low values 0.977 | S. cerevisiae deletion strains, locus YOR144C, strain elg1, hits give low values 0.988 | S. cerevisiae deletion strains, locus YOR184W, strain ser1, hits give low values 0.993 | S. cerevisiae deletion strains, locus YOR231W, strain MKK1, hits give low values 1.02 | S. cerevisiae deletion strains, locus YOR265W, strain rbl2, hits give low values 1.01 | S. cerevisiae deletion strains, locus YOR270C, strain vph1, hits give low values 1.09 | S. cerevisiae deletion strains, locus YOR290C, strain snf2, hits give low values 1.02 | S. cerevisiae deletion strains, locus YOR316C, strain cot1, hits give low values 0.99 | S. cerevisiae deletion strains, locus YPL051W, strain arl3, hits give low values 1.02 | S. cerevisiae deletion strains, locus YPL055C, strain LGE1, hits give low values 0.937 and 1.01 | S. cerevisiae deletion strains, locus YPL078C, strain atp4, hits give low values 1.01 | S. cerevisiae deletion strains, locus YPL106C, strain sse1, hits give low values 1.07 | S. cerevisiae deletion strains, locus YPL240C, strain hsp82, hits give low values 0.977 | S. cerevisiae deletion strains, locus YPL241C, strain CIN2, hits give low values 0.994 and 1.01 | S. cerevisiae deletion strains, locus YPL256C, strain CLN2, hits give low values 1.03 | S. cerevisiae deletion strains, locus YPR119W, strain clb2, hits give low values 0.989 | S. cerevisiae deletion strains, locus YPR141C, strain kar3, hits give low values 0.974 | S. cerevisiae deletion strains, locus YPR163C, strain tif3, hits give low values 0.993 | S. cerevisiae deletion strains, locus YPR167C, strain met16, hits give low values 0.993 | S. cerevisiae deletion strains, strain wtn01, hits give low values 0.995 | S. cerevisiae strains, strain wild type, hits give low values 0.982
